Activity calls are given as the source filed them. The calls were made as follows: active = hit-call score of the fitted dose curve at least 0.9, where 1 is the maximum; inactive = score below 0.9.

Consider seven molecules from PubChem BioAssay (EPA / NIEHS).

A short description of experiment [1]: APR_HepG2_NuclearSize_24hr: Apredica 24-hour HepG2 Assay for Nuclear Size (AID 2282907). The note with it: high-content imaging, actives raise or lower the signal. An outline of the steps: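 Compounds in DMSO (final 0.5%) were added to human HepG2 hepatoma cells at ten concentrations up to 200 uM for 24 hr. Fixed nuclei were stained with Hoechst 33342, and nuclear diameter was quantified from automated images.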

The nature of experiment [2]: APR_HepG2_CellLoss_24hr: Apredica 24-hour HepG2 Assay for Cell Loss (AID 2282908).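 As to AC50: fit in both directions so a hit may be cell loss or gain.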 As to conditions: high-content imaging. An outline of the steps:
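Cell number is quantified by fluorescence imaging of Hoechst 33342-stained nuclei following dosing at 0.39–200 uM in 0.5% DMSO. Curves are fitted in both directions from the DMSO baseline.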

The nature of experiment [3]: APR_HepG2_MicrotubuleCSK_24hr: Apredica 24-hour HepG2 Assay for Microtubule CSK Stabilty (AID 2282909). As to conditions: HepG2 microtubule cytoskeleton imaging, actives raise or lower the signal. The procedure, abridged:
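Steps: dose HepG2 for 24 h (0.39–200 uM, 0.5% DMSO); fix 30 min in 3.7% formaldehyde at room temperature; permeabilize; stain alpha-tubulin 60 min; image microtubule cytoskeleton at 20x. Signal change fitted in both directions relative to DMSO.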

Experiment [4] is described as follows: APR_HepG2_MitoticArrest_24hr: Apredica 24-hour HepG2 Assay for Mitotic Arrest (AID 2282910). As to conditions: high-content imaging, actives raise or lower the signal. An outline of the steps:
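HepG2 cells, 24 h exposure at 0.39-200 uM (10 concentrations, duplicate, 0.5% DMSO). Fixed, stained for phospho-histone H3 with Hoechst; imaged by high-content microscopy, bidirectional fit versus DMSO.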

Experiment [5] is described as follows: APR_HepG2_MitoMembPot_24hr: Apredica 24-hour HepG2 Assay for Mitochondrial Membrane Potential (AID 2282911). The note with it: imaging, actives raise or lower the signal. The procedure, abridged:
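HepG2 human liver cells were exposed 24 hr to compounds at 0.39–200 uM (final DMSO 0.5% v/v) in duplicate. MitoTracker Red CMXRos (250 nM, 30 min) was loaded before formaldehyde fixation; fluorescence was imaged by ArrayScan HCS and fitted bidirectionally versus DMSO.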

Experiment [6] in a line: APR_HepG2_MitoMass_24hr: Apredica 24-hour HepG2 Assay for Mitochondrial Mass (AID 2282912). The note with it: high-content imaging, actives raise or lower the signal. An outline of the steps:
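The liver line HepG2 was dosed in duplicate across a 0.39–200 uM series, with final DMSO held at 0.5% v/v, and harvested at 24 hr. High-content imaging measured mitochondrial dye staining.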

Experiment [7] in a line: APR_HepG2_p53Act_24hr: Apredica 24-hour HepG2 Assay for p53 Activation (AID 2282913).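 Also: p53 protein immunofluorescence averaged per cell in HepG2 with Hoechst nuclei.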 The note with it: high-content imaging, actives raise or lower the signal. The procedure, abridged: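 HepG2 cells exposed 24 hr to compounds at 0.39–200 uM (10 concentrations, duplicate), final DMSO 0.5% v/v. After formaldehyde fixation and Triton permeabilization, p53 was immunolabeled (sheep anti-p53, Cy5 secondary) with Hoechst 33342 nuclear counterstain, then imaged by high-content fluorescence microscopy.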

The nature of experiment [8]: APR_HepG2_CellCycleArrest_72hr: Apredica 72-hour HepG2 Assay for Cell Cycle Arrest (AID 2282914). As to conditions: high-content imaging, actives raise or lower the signal. The procedure, abridged:
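HepG2 cells were exposed to compounds at 0.39–200 uM (0.5% v/v DMSO final, duplicates) for 72 hr, fixed in 3.7% formaldehyde, permeabilized and stained with Hoechst 33342. Nuclear DNA content was quantified by high-content imaging; gain or loss of signal was fitted bidirectionally against DMSO.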

The nature of experiment [9]: APR_HepG2_CellLoss_72hr: Apredica 72-hour HepG2 Assay for Cell Loss (AID 2282915). The note with it: high-content imaging. An outline of the steps: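 HepG2 cells exposed 72 h to compound at 0.39–200 uM (10 concentrations, duplicate) in 0.5% DMSO. Fixed with 3.7% formaldehyde and Hoechst 33342-stained. Imaged at 20x; nuclear count gives cell number, fitted bidirectionally versus DMSO.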

The nature of experiment [10]: APR_HepG2_P-H2AX_72hr: Apredica 72-hour HepG2 Assay for H2AX Phosphorylation (AID 2282916).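 Also: phospho-histone H2A.x immunostain intensity per cell marking DNA damage.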 The note with it: imaging, actives raise or lower the signal. The procedure, abridged: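 Following 72 hr treatment with 0.39–200 uM compound, HepG2 cells were formaldehyde-fixed, permeabilized and stained for phospho-H2A.x; signal was measured by high-content imaging and fitted bidirectionally against DMSO controls.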

The nature of experiment [11]: APR_HepG2_MitoMembPot_72hr: Apredica 72-hour HepG2 Assay for Mitochondrial Membrane Potential (AID 2282917). The note with it: imaging, actives raise or lower the signal. An outline of the steps: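 HepG2 cells dosed 72 hr with compound at 0.39–200 uM in duplicate, 0.5% v/v DMSO final. Mitochondria stained with 250 nM MitoTracker Red CMXRos for 30 min before formaldehyde fixation, imaged by high-content fluorescence; bidirectional fit versus DMSO.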

Experiment [12] in a line: APR_HepG2_MitoticArrest_72hr: Apredica 72-hour HepG2 Assay for Mitotic Arrest (AID 2282918). The note with it: high-content imaging, actives raise or lower the signal. An outline of the steps: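 HepG2 cells were exposed for 72 hr to compound at 0.39–200 uM (10 concentrations, duplicate) in 0.5% v/v DMSO, fixed in 3.7% formaldehyde, immunostained for phospho-histone H3 with Hoechst 33342 and imaged by high-content fluorescence; bidirectional fits versus DMSO.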

A short description of experiment [13]: APR_HepG2_MicrotubuleCSK_72hr: Apredica 72-hour HepG2 Assay for Microtubule CSK Stabilty (AID 2282919). As to conditions: HepG2 microtubule cytoskeleton, high-content imaging, actives raise or lower the signal. An outline of the steps:
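HepG2 cells were exposed 72 hr to compound at 0.39–200 uM in duplicate (0.5% DMSO final), then fixed and permeabilized. Alpha-tubulin immunofluorescence was imaged by high-content microscopy, with bidirectional fitting against DMSO and taxol as positive control.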

Experiment [14] can be described thus: APR_HepG2_P-H2AX_24hr: Apredica 24-hour HepG2 Assay for H2AX Phosphorylation (AID 2282920). As to conditions: high-content imaging, actives raise or lower the signal. The procedure, abridged:
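HepG2 human liver cells were exposed for 24 hr to compounds at 0.39–200 uM in duplicate, with 0.5% v/v DMSO final. Fixed cells were immunostained for phospho-histone H2A.x plus Hoechst 33342, imaged by HCS fluorescence, and fitted bidirectionally against DMSO.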

Experiment [15] in a line: APR_HepG2_StressKinase_72hr: Apredica 72-hour HepG2 Assay for Stress Kinase (AID 2282921). The note with it: HepG2 stress kinase (phospho-c-Jun) imaging, actives raise or lower the signal. The procedure, abridged:
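Fluorescence intensity of Cy3-tagged anti-phospho-c-Jun antibody, quantified per cell from Hoechst-defined nuclei across six images per well, served as the read-out following 72 h exposure (0.39–200 uM, 0.5% v/v DMSO).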

The nature of experiment [16]: APR_HepG2_StressKinase_24hr: Apredica 24-hour HepG2 Assay for Stress Kinase (AID 2282922). The note with it: HepG2 stress kinase (phospho-c-Jun) imaging, actives raise or lower the signal. An outline of the steps: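 HepG2 cells exposed 24 h to 0.39–200 uM compound in duplicate (0.5% v/v DMSO final). Cells fixed in 3.7% formaldehyde, permeabilized and immunostained for phospho-c-Jun; read by high-content fluorescence imaging, fitted bidirectionally against DMSO.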

Experiment [17] is described as follows: APR_HepG2_NuclearSize_72hr: Apredica 72-hour HepG2 Assay for Nuclear Size (AID 2282925). As to conditions: high-content imaging, actives raise or lower the signal. The procedure, abridged: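 HepG2 cells dosed 72 h at 0.39–200 uM (10 concentrations, duplicate) in 0.5% v/v DMSO final. Fixed, Hoechst 33342-stained nuclei imaged; nuclear diameter measured by automated image analysis. Bidirectional fit versus DMSO.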

The nature of experiment [18]: APR_HepG2_StressKinase_1hr: Apredica 1-hour HepG2 Assay for Stress Kinase (AID 2282906). As to conditions: HepG2 stress kinase (phospho-c-Jun) imaging, actives raise or lower the signal. An outline of the steps: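 HepG2 cells dosed 0.39-200 uM (0.5% DMSO) for 1 h, then formaldehyde-fixed. Stress kinase read by phospho-c-Jun immunofluorescence using high-content imaging; bidirectional fit vs DMSO.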

A short description of experiment [19]: APR_HepG2_p53Act_72hr: Apredica 72-hour HepG2 Assay for p53 Activation (AID 2282923).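 Also: average cellular p53 protein immunofluorescence intensity in HepG2 cells.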 The note with it: high-content imaging, actives raise or lower the signal. An outline of the steps: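 HepG2 monolayers receive test compounds in duplicate at ten concentrations (0.39 through 200 uM) for 72 hr. They are then formaldehyde-fixed, antibody-labelled for p53, Hoechst-stained and imaged, with activity fitted bidirectionally versus DMSO.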

Experiment [20] can be described thus: APR_HepG2_MitoMass_72hr: Apredica 72-hour HepG2 Assay for Mitochondrial Mass (AID 2282924).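 Also: MitoTracker Red CMXRos stain intensity per cell imaged as mitochondrial mass.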 As to conditions: high-content imaging, actives raise or lower the signal. An outline of the steps:
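HepG2 cells dosed 72 hr at 0.39–200 uM (0.5% DMSO), in duplicate. MitoTracker Red CMXRos 250 nM loaded 30 min before formaldehyde fixation; high-content fluorescence imaging, bidirectional fit versus DMSO.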

In the case of `c1ccc(Nc2ccccc2)cc1`, the outcome in [1], in [2], in [3], in experiment [4], in [5] and in experiment [6] was inactive. The outcome in [7], in [8], in experiment [9], in [10], in [11] and in [12] was inactive. Besides, the result in experiment [13], in experiment [14], in [15], in experiment [16] and in experiment [17] was inactive.
As to `c1ccc2[nH]c(-c3cscn3)nc2c1`, the call in experiment [1], in [2], in experiment [3], in experiment [4], in experiment [5] and in [6] was inactive. In addition, the call in experiment [9], in [10], in experiment [11], in experiment [12], in experiment [13] and in [14] was inactive. Besides, the molecule was classed as inactive in experiment [15], in experiment [16] and in [17].
For orientation: AC50 means the concentration giving half of the maximal activity seen. `CC(=O)S[C@@H]1CC2=CC(=O)CC[C@]2(C)[C@H]2CC[C@@]3(C)[C@@H](CC[C@@]34CCC(=O)O4)[C@H]12`: the outcome in experiment [1], in experiment [3], in experiment [13] and in experiment [17] was inactive. For the same molecule, the AC50 was 54.6 µM (active) in [2]; 30.2 µM (active) in [4]; 82.3 µM (active) in experiment [5]; 29.1 µM (active) in [6]; 54.7 µM (active) in experiment [7]; 39.3 µM (active) in experiment [9]. Further, the AC50 in [10] is 35 µM (active); in experiment [11], 100 µM (active); in experiment [12] it was 53.6 µM (active); in experiment [14], 46.4 µM (active); in experiment [15] it was 49.3 µM (active).
With `C=CCOC(Cn1ccnc1)c1ccc(Cl)cc1Cl` (centres undefined), the molecule was called inactive in [18], in experiment [1], in experiment [3], in [4], in experiment [5] and in experiment [6]. Also, the result in [7], in experiment [10], in experiment [11], in [14], in experiment [15] and in [19] was inactive. Further, the molecule was classed as inactive in [17]. Besides, the AC50 in [2] was 55.8 µM (active); in experiment [9] it was 78.2 µM (active); in [12] it was 78.5 µM (active); in experiment [13], 43.1 µM (active).
Turning to `CCCCOCCOCCOCc1cc2c(cc1CCC)OCO2`, the result in experiment [18], in experiment [1], in experiment [2], in experiment [4], in experiment [5] and in experiment [6] was inactive. The molecule was called inactive in [10], in [11], in [12], in experiment [14], in experiment [15] and in experiment [16]. Further, in [17], the molecule was classed as inactive. Moreover, the results for the AC50 in [9] and in [13] were 85.8 µM (active) and 78.1 µM (active), respectively.
As to `O=C(O)c1ccccc1`, the call in [1], in experiment [2], in experiment [3], in [4], in experiment [5] and in experiment [6] was inactive. Further, the result in experiment [7], in [9], in experiment [10], in experiment [11], in experiment [12] and in [13] was inactive. Besides, the molecule was classed as inactive in [14], in [15], in experiment [16], in experiment [20] and in experiment [17].
Turning to `COC(=O)c1c(Cl)nn(C)c1S(=O)(=O)NC(=O)Nc1nc(OC)cc(OC)n1`, the result in experiment [18], in experiment [1], in experiment [2], in experiment [4], in experiment [5] and in experiment [6] was inactive. The result in experiment [7], in experiment [8], in [9], in [10], in experiment [11] and in experiment [12] was inactive. Moreover, the molecule was called inactive in experiment [13], in [14], in [15], in experiment [16], in experiment [20] and in [17].
